Reference: the supplement of paper PMC4022240
± gives the standard deviation.

Key:
Assay in all cases: peptide microarray binding signal (635 nm), min-max normalized on array (fraction of array maximum); higher = stronger binding
Conditions in all cases: peptide region: H3 11-23
[1] = target: T1, HaloTag-ATRX ADD domain (163-292)
T1 chain: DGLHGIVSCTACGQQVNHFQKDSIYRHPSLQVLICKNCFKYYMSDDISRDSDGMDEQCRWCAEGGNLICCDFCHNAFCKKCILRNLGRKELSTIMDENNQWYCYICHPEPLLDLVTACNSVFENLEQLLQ
In short: (§1)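 Within each library, mean intensities of triplicate spots were min-max scaled to give the binding signal. The spots were histone 13-mer peptide–cellulose conjugates on nitrocellulose with a Cy3 tracer, blocked overnight at 4°C. They were then probed for 1 h at 4°C using biotin-labelled HaloTag reader fusions (10 nM to 1 μM) with streptavidin-Alexa Fluor 647 or rabbit histone antibodies (1:10,000 to 1:2,000) with anti-rabbit Alexa 647, and scanned at 635 nm for signal and 532 nm for misprints on an Axon GenePix 4000B.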

[2] = target: HaloTag-ING2 PHD (mouse Ing2 200-280)
In short: as §1

[3] = target: anti-H3K4me3 antibody ab8580
In short: as §1

[4] = target: anti-H3K9me3 antibody ab8898
In short: as §1

[5] = peptide modifications: H3K14me3 H3R17me2s, binder concentration: 1:2,000 dilution
[6] = peptide modifications: H3K14me3 H3R17me2s, binder concentration: 1:10,000 dilution
[7] = peptide modifications: H3K14me3 H3K18me1, binder concentration: 1:2,000 dilution
[8] = peptide modifications: H3K14me3 H3K18me1, binder concentration: 1:10,000 dilution
[9] = peptide modifications: H3K14me2 H3R17cit, binder concentration: 1:2,000 dilution
[10] = peptide modifications: H3K14me2 H3R17cit, binder concentration: 1:10,000 dilution
[11] = peptide modifications: H3K14me3 H3R17me2a, binder concentration: 1:2,000 dilution
[12] = peptide modifications: H3K14me3 H3R17me2a, binder concentration: 1:10,000 dilution
[13] = peptide modifications: H3K14me3, binder concentration: 1:2,000 dilution
[14] = peptide modifications: H3K14me3, binder concentration: 1:10,000 dilution
[15] = peptide modifications: H3K14me3 H3K18ac, binder concentration: 1:2,000 dilution
[16] = peptide modifications: H3K14me3 H3K18ac, binder concentration: 1:10,000 dilution
[17] = peptide modifications: H3K14me2 H3R17me2a, binder concentration: 1:2,000 dilution
[18] = peptide modifications: H3K14me2 H3R17me2a, binder concentration: 1:10,000 dilution
[19] = peptide modifications: H3K14me3 H3R17cit, binder concentration: 1:2,000 dilution
[20] = peptide modifications: H3K14me3 H3R17cit, binder concentration: 1:10,000 dilution
[21] = peptide modifications: H3K14me2 H3R17me2s, binder concentration: 1:2,000 dilution
[22] = peptide modifications: H3K14me2 H3R17me2s, binder concentration: 1:10,000 dilution
[23] = peptide modifications: H3K18ac, binder concentration: 1:2,000 dilution
[24] = peptide modifications: H3K18ac, binder concentration: 1:10,000 dilution

TGGKAPRKQLATK [H3 11-23 T G G Kme3 A P Rme2s K Q L A T K]
peptide microarray binding signal ([1]; peptide modifications: H3K14me3 H3R17me2s, binder concentration: 50 nM): 0.0074 ± 0.0004
peptide microarray binding signal ([1]; peptide modifications: H3K14me3 H3R17me2s, binder concentration: 500 nM): 0.0114 ± 0.00062
peptide microarray binding signal ([2]; peptide modifications: H3K14me3 H3R17me2s, binder concentration: 10 nM): 0.0227 ± 0.00044
peptide microarray binding signal ([2]; peptide modifications: H3K14me3 H3R17me2s, binder concentration: 100 nM): 0.0342 ± 0.0024
peptide microarray binding signal [3, 5]: 0.0208 ± 0.0037
peptide microarray binding signal [3, 6]: 0.0151 ± 0.00082
peptide microarray binding signal [4, 5]: 0.021 ± 0.0014
peptide microarray binding signal [4, 6]: 0.0116 ± 0.00028

TGGKAPRKQLATK [H3 11-23 T G G Kme3 A P R Kme Q L A T K]
peptide microarray binding signal ([1]; peptide modifications: H3K14me3 H3K18me1, binder concentration: 50 nM): 0.00624 ± 0.00027
peptide microarray binding signal ([1]; peptide modifications: H3K14me3 H3K18me1, binder concentration: 500 nM): 0.0127 ± 0.00063
peptide microarray binding signal ([2]; peptide modifications: H3K14me3 H3K18me1, binder concentration: 10 nM): 0.0189 ± 0.00082
peptide microarray binding signal ([2]; peptide modifications: H3K14me3 H3K18me1, binder concentration: 100 nM): 0.0235 ± 0.0053
peptide microarray binding signal [3, 7]: 0.0496 ± 0.0091
peptide microarray binding signal [3, 8]: 0.0252 ± 0.0028
peptide microarray binding signal [4, 7]: 0.0621 ± 0.0077
peptide microarray binding signal [4, 8]: 0.0203 ± 0.0028

TGGKAPRKQLATK [H3 11-23 T G G Kme2 A P Rcit K Q L A T K]
peptide microarray binding signal ([1]; peptide modifications: H3K14me2 H3R17cit, binder concentration: 50 nM): 0.00455 ± 0.00063
peptide microarray binding signal ([1]; peptide modifications: H3K14me2 H3R17cit, binder concentration: 500 nM): 0.0129 ± 0.0034
peptide microarray binding signal ([2]; peptide modifications: H3K14me2 H3R17cit, binder concentration: 10 nM): 0.0106 ± 0.0018
peptide microarray binding signal ([2]; peptide modifications: H3K14me2 H3R17cit, binder concentration: 100 nM): 0.0185 ± 0.002
peptide microarray binding signal [3, 9]: 0.00051 ± 4e-05
peptide microarray binding signal [3, 10]: 0.0016 ± 4.6e-05
peptide microarray binding signal [4, 9]: 0.00488 ± 0.0014
peptide microarray binding signal [4, 10]: 0.00398 ± 0.00058

TGGKAPRKQLATK [H3 11-23 T G G Kme3 A P Rme2a K Q L A T K]
peptide microarray binding signal ([1]; peptide modifications: H3K14me3 H3R17me2a, binder concentration: 50 nM): 0.0192 ± 0.0025
peptide microarray binding signal ([1]; peptide modifications: H3K14me3 H3R17me2a, binder concentration: 500 nM): 0.027 ± 0.0031
peptide microarray binding signal ([2]; peptide modifications: H3K14me3 H3R17me2a, binder concentration: 10 nM): 0.0158 ± 0.0011
peptide microarray binding signal ([2]; peptide modifications: H3K14me3 H3R17me2a, binder concentration: 100 nM): 0.0298 ± 0.0018
peptide microarray binding signal [3, 11]: 0.0582 ± 0.0093
peptide microarray binding signal [3, 12]: 0.0419 ± 0.0073
peptide microarray binding signal [4, 11]: 0.133 ± 0.0046
peptide microarray binding signal [4, 12]: 0.0547 ± 0.0033

TGGKAPRKQLATK [H3 11-23 T G G Kme3 A P R K Q L A T K]
peptide microarray binding signal ([1]; peptide modifications: H3K14me3, binder concentration: 50 nM): 0.00567 ± 0.0004
peptide microarray binding signal ([1]; peptide modifications: H3K14me3, binder concentration: 500 nM): 0.017 ± 0.0053
peptide microarray binding signal ([2]; peptide modifications: H3K14me3, binder concentration: 10 nM): 0.0115 ± 0.0029
peptide microarray binding signal ([2]; peptide modifications: H3K14me3, binder concentration: 100 nM): 0.0106 ± 0.0035
peptide microarray binding signal [3, 13]: 0.0134 ± 0.0088
peptide microarray binding signal [3, 14]: 0.0221 ± 0.0092
peptide microarray binding signal [4, 13]: 0.062 ± 0.022
peptide microarray binding signal [4, 14]: 0.0336 ± 0.0081

TGGKAPRKQLATK [H3 11-23 T G G Kme3 A P R Kac Q L A T K]
peptide microarray binding signal ([1]; peptide modifications: H3K14me3 H3K18ac, binder concentration: 50 nM): 0.00646 ± 0.00042
peptide microarray binding signal ([1]; peptide modifications: H3K14me3 H3K18ac, binder concentration: 500 nM): 0.0102 ± 0.00058
peptide microarray binding signal ([2]; peptide modifications: H3K14me3 H3K18ac, binder concentration: 10 nM): 0.0146 ± 0.00098
peptide microarray binding signal ([2]; peptide modifications: H3K14me3 H3K18ac, binder concentration: 100 nM): 0.032 ± 0.004
peptide microarray binding signal [3, 15]: 0.06 ± 0.018
peptide microarray binding signal [3, 16]: 0.0259 ± 0.0059
peptide microarray binding signal [4, 15]: 0.0686 ± 0.018
peptide microarray binding signal [4, 16]: 0.0246 ± 0.0023

TGGKAPRKQLATK [H3 11-23 T G G Kme2 A P Rme2a K Q L A T K]
peptide microarray binding signal ([1]; peptide modifications: H3K14me2 H3R17me2a, binder concentration: 50 nM): 0.00561 ± 0.00083
peptide microarray binding signal ([1]; peptide modifications: H3K14me2 H3R17me2a, binder concentration: 500 nM): 0.00867 ± 0.00039
peptide microarray binding signal ([2]; peptide modifications: H3K14me2 H3R17me2a, binder concentration: 10 nM): 0.00686 ± 0.00028
peptide microarray binding signal ([2]; peptide modifications: H3K14me2 H3R17me2a, binder concentration: 100 nM): 0.00893 ± 0.00059
peptide microarray binding signal [3, 17]: 0.00351 ± 0.00056
peptide microarray binding signal [3, 18]: 0.00434 ± 0.00045
peptide microarray binding signal [4, 17]: 0.00379 ± 0.00076
peptide microarray binding signal [4, 18]: 0.00306 ± 0.00024

TGGKAPRKQLATK [H3 11-23 T G G Kme3 A P Rcit K Q L A T K]
peptide microarray binding signal ([1]; peptide modifications: H3K14me3 H3R17cit, binder concentration: 50 nM): 0.00273 ± 3.1e-05
peptide microarray binding signal ([1]; peptide modifications: H3K14me3 H3R17cit, binder concentration: 500 nM): 0.003095 ± 2.4e-05
peptide microarray binding signal ([2]; peptide modifications: H3K14me3 H3R17cit, binder concentration: 10 nM): 0.00603 ± 0.00019
peptide microarray binding signal ([2]; peptide modifications: H3K14me3 H3R17cit, binder concentration: 100 nM): 0.00709 ± 0.00015
peptide microarray binding signal [3, 19]: 0.00325 ± 7.6e-05
peptide microarray binding signal [3, 20]: 0.00257 ± 6e-05
peptide microarray binding signal [4, 19]: 0.00877 ± 0.0011
peptide microarray binding signal [4, 20]: 0.00519 ± 0.00016

TGGKAPRKQLATK [H3 11-23 T G G Kme2 A P Rme2s K Q L A T K]
peptide microarray binding signal ([1]; peptide modifications: H3K14me2 H3R17me2s, binder concentration: 50 nM): 0.00489 ± 0.00015
peptide microarray binding signal ([1]; peptide modifications: H3K14me2 H3R17me2s, binder concentration: 500 nM): 0.0177 ± 0.0016
peptide microarray binding signal ([2]; peptide modifications: H3K14me2 H3R17me2s, binder concentration: 10 nM): 0.0129 ± 0.0031
peptide microarray binding signal ([2]; peptide modifications: H3K14me2 H3R17me2s, binder concentration: 100 nM): 0.00964 ± 0.0051
peptide microarray binding signal [3, 21]: 0.00034 ± 1e-05
peptide microarray binding signal [3, 22]: 0.0123 ± 0.0055
peptide microarray binding signal [4, 21]: 0.00669 ± 0.0021
peptide microarray binding signal [4, 22]: 0.00726 ± 0.0002

TGGKAPRKQLATK [H3 11-23 T G G K A P R Kac Q L A T K]
peptide microarray binding signal ([1]; peptide modifications: H3K18ac, binder concentration: 50 nM): 0.00715 ± 0.00076
peptide microarray binding signal ([1]; peptide modifications: H3K18ac, binder concentration: 500 nM): 0.023 ± 0.014
peptide microarray binding signal ([2]; peptide modifications: H3K18ac, binder concentration: 10 nM): 0.0127 ± 0.0019
peptide microarray binding signal ([2]; peptide modifications: H3K18ac, binder concentration: 100 nM): 0.0351 ± 0.016
peptide microarray binding signal [3, 23]: 0.00259 ± 0.002
peptide microarray binding signal [3, 24]: 0.00462 ± 0.00058
peptide microarray binding signal [4, 23]: 0.00184 ± 8.2e-05
peptide microarray binding signal [4, 24]: 0.00173 ± 8.8e-05
